The record followed here is PubChem BioAssay (NCATS).

The structures appear in SMILES notation. Results filed as inconclusive are left out. Where a call stands in place of a potency, no number is given. Activity calls are given as the source filed them. The call rests on the fitted dose curve; in most records, active means well fitted curve in the direction sought with a large enough effect; inconclusive means small, poorly fitted or top-dose-only effect, or another doubt; inactive means no such curve, though single readings can be large; an effect the other way counts as inactive or inconclusive.

The target of assay [1] is Aldehyde dehydrogenase, mitochondrial (Homo sapiens) (UniProt P05091). Put plainly: qHTS for Inhibitors of the Aldehyde Dehydrogenase Family (ALDH2) Primary screen (AID 2061308). Further: nearly all actives have a fitted effect of over 55% in size.
For assay [2], the target named is Retinaldehyde dehydrogenase 3 (Homo sapiens) (UniProt P47895). Put plainly: qHTS for Inhibitors of the Aldehyde Dehydrogenase Family (ALDH1A3) Primary screen (AID 2061315). On the technique in general: qHTS replaces the single test concentration by a dilution series.

`COc1ccc2c(c1)Oc1nc(-c3ccc(C)s3)nc(SCC(=O)Nc3cccc(C(=O)O)c3)c1C2`: the Potency result in assay [1] and in assay [2] was “inactive” in each case.

As to `O=C(OCC#CCSc1nnc(-c2cccs2)o1)c1ccc(F)cc1`, the Potency result in assay [1] and in assay [2] was “inactive” throughout.

Regarding `O=S(=O)(c1cccc(Br)c1)N1CCN(S(=O)(=O)c2ccc3c(c2)OCCO3)CC1`, the Potency result in assay [1] and in assay [2] was “inactive” in each case.

`Cc1cc2c(s1)c1cnn(Cc3cc(Cl)ccc3F)c(=O)c1n2C`: the Potency result in assay [1] and in assay [2] was “inactive” throughout.

With `Cc1ccc(-c2ccc(=O)n(CC(=O)N(C)[C@@H](C)c3ccccc3)n2)cc1`, the Potency entry in assay [1] and in assay [2] was “inactive” in each case.

As to `Cc1ccccc1S(=O)(=O)N1CCN(S(=O)(=O)c2ccc3c(c2)OCCO3)CC1`, the Potency result in assay [1] and in assay [2] was “inactive” throughout.

With `O=[N+]([O-])c1cccc(S(=O)(=O)N2CCN(S(=O)(=O)c3ccc4c(c3)OCCO4)CC2)c1`, the Potency result in assay [1] and in assay [2] was “inactive” each time.

Regarding `CCCn1c(-c2ccc(F)cc2)nc2c(NCCN3CCCCC3)nc(C)nc21`, the Potency result in assay [1] and in assay [2] was “inactive” each time.

As to `Cc1nc(NCc2ccccc2)c2nc(-c3ccccc3)n(CCN3CCOCC3)c2n1`, the Potency result in assay [1] and in assay [2] was “inactive” in each case.

Take `Nc1cccc(OCCn2c(CCNC(=O)C3CCCCC3)nc3ccccc32)c1`: the Potency result in assay [1] and in assay [2] was “inactive” in each case.

Turning to `O=C(Nc1ccc(Cl)c(Cl)c1)N1CCN(c2ccncc2)CC1`, the Potency result in assay [1] and in assay [2] was “inactive” each time.

`COc1cccc(C(=O)NC2CCN(C#N)CC2)c1`: the Potency entry in assay [1] and in assay [2] was “inactive” throughout.

Consider `CN(C)c1cccc(-c2ccnc(N3CCC(C(N)=O)CC3)n2)c1`, for which the Potency result in assay [1] and in assay [2] was “inactive” in each case.

For `CC(C)(C)n1cnc2cc(C(=O)N3CCCCC3)ccc21`, the Potency entry in assay [1] and in assay [2] was “inactive” each time.

For the compound `COc1cc(O)c(C(CC(=O)N2CCCC(C#N)C2)c2ccc3c(c2)OCO3)c(OC)c1` (centres undefined), the Potency entry in assay [1] and in assay [2] was “inactive” throughout.

Regarding `Cc1cc2c(s1)c1cnn(Cc3c(F)c(F)c(C(F)(F)F)c(F)c3F)c(=O)c1n2C`, the Potency result in assay [1] and in assay [2] was “inactive” each time.

For `Cc1cc(-c2nnc3n2CCCCC3)c(C)n1-c1cccc(C(F)(F)F)c1`, the Potency entry in assay [1] and in assay [2] was “inactive” throughout.

In the case of `COc1ccnc(NC(=S)N2CCN(c3ncc(C(F)(F)F)cc3Cl)CC2)c1`, the Potency entry in assay [1] and in assay [2] was “inactive” each time.

Consider `N#CN1CCC(NS(=O)(=O)c2ccc(C(F)(F)F)cc2)C1` (centres undefined), for which the Potency entry in assay [1] and in assay [2] was “inactive” throughout.

`N#Cc1nonc1-c1ccccc1`: the Potency result in assay [1] and in assay [2] was “inactive” each time.

Turning to `O=[S+]([O-])(Nc1ccccc1F)c1cccc(NC/C=C/c2ccccc2)c1`, the Potency result in assay [1] and in assay [2] was “inactive” in each case.

As for `CC(C)Nc1nc(C#N)nc(Nc2ccccc2)n1`, the Potency entry in assay [1] and in assay [2] was “inactive” each time.

For the compound `COc1cnccc1-c1nc(Nc2ccc(F)c(F)c2)c2ccccc2n1`, the Potency entry in assay [1] and in assay [2] was “inactive” each time.

For `Cc1ccc(NS(=O)(=O)c2cc3c(cc2Cl)NC(=O)CO3)cc1C`, the Potency result in assay [1] and in assay [2] was “inactive” in each case.

With `Nc1ccc(Cl)cc1C(=O)c1ccc[nH]1`, the Potency result in assay [1] and in assay [2] was “inactive” in each case.

Turning to `CC(C)(C)n1nc(Cc2cccc([N+](=O)[O-])c2)c2c(N)ncnc21`, the Potency result in assay [1] and in assay [2] was “inactive” in each case.

`CCCCNc1nc(C)nc2c1nc(C)n2CCC`: the Potency entry in assay [1] and in assay [2] was “inactive” in each case.

Regarding `Cc1cc(NS(=O)(=O)c2ccc(C(=O)NCc3ccc(Cl)c(Cl)c3)cc2)no1`, the Potency entry in assay [1] and in assay [2] was “inactive” throughout.

Consider `CC(C)(C)[C@H](NC(=O)c1ccc(N)c(Cl)c1)C(=O)N1CCC[C@H]1C(=O)N[C@H](C#N)Cc1nn[nH]n1`, for which the Potency entry in assay [1] and in assay [2] was “inactive” each time.

On to `Cc1cccc(-c2ccc3ncnc(N(C)Cc4ccco4)c3c2)c1`, for which the Potency entry in assay [1] and in assay [2] was “inactive” throughout.

On to `Cc1ccccc1-c1ccc(NC(=O)c2cccs2)cn1`, for which the Potency entry in assay [1] and in assay [2] was “inactive” each time.

On to `Cc1nc(NCc2ccc(-c3ccnc(C(F)(F)F)c3)cc2)c2ccccc2n1`, for which the Potency result in assay [1] and in assay [2] was “inactive” each time.

Take `Cc1ccc(S(=O)(=O)Nc2ccc(C(=O)Nc3nc(-c4ccccc4)cs3)cc2Cl)cc1`: the Potency result in assay [1] and in assay [2] was “inactive” throughout.

With `COc1ccc(C[C@H](C(=O)O)N2C(=O)c3ccc(C(=O)O)cc3C2=O)cc1`, the Potency entry in assay [1] and in assay [2] was “inactive” each time.

For the compound `Cc1ccsc1C1N=C(Nc2nc3ccccc3o2)NC2=C1C(=O)CCC2` (centres undefined), the Potency result in assay [1] and in assay [2] was “inactive” throughout.

Turning to `O=C(Nc1ccc(F)c(C(F)(F)F)c1)Nc1nnc(-c2cccnc2)s1`, the Potency result in assay [1] and in assay [2] was “inactive” each time.

Turning to `CC(=O)c1ccc(NC(=O)Nc2nnc(-c3ccncc3)s2)cc1`, the Potency result in assay [1] and in assay [2] was “inactive” in each case.

Regarding `CC[C@H]1OC(=O)[C@H](C)[C@@H](O[C@H]2C[C@@](C)(OC)[C@@H](O)[C@H](C)O2)[C@H](C)[C@@H](O[C@@H]2O[C@H](C)C[C@H](N(C)C)[C@H]2O)[C@](C)(O)C[C@@H](C)/C(=N/OCOCCOC)[C@H](C)[C@@H](O)[C@]1(C)O`, the Potency entry in assay [1] and in assay [2] was “inactive” each time.

Consider `O=c1c2ccc(Cl)cc2nc2sc(Nc3ccc4c(c3)CCC4)nn12`, for which the Potency entry in assay [1] and in assay [2] was “inactive” throughout.

On to `Cc1cc2c(s1)c1cnn(Cc3ccc(C(F)(F)F)cc3)c(=O)c1n2C`, for which the Potency entry in assay [1] and in assay [2] was “inactive” in each case.

With `C/C=C(\C)C(=O)O[C@H]1C=C(CO)C(=O)[C@H](OC(C)=O)[C@H]1C(C)C`, the Potency result in assay [1] and in assay [2] was “inactive” in each case.

On to `O=C(Nc1ccc(Cl)c(Cl)c1)Nc1nnc(C2CCCCC2)s1`, for which the Potency entry in assay [1] and in assay [2] was “inactive” each time.
